Only some compounds are listed: those with a hit (about 4.1% of all), similar ones and a draw of the others.
DAX1 inh-1 – DAX1 (NR0B1) inhibition, primary screen. HEK293T StAR-luciferase reporter, SF-1/DAX-1 repression relief. 370,000 compounds, 1.1% hits. inhibition, % at 6.8 µM. AID 652010;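 active means inhibition above the mean over all tested compounds plus 3 SD, cut at about 3.6% in these data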;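 further: 0% = DAX-1 cells with DMSO and 100% = cells lacking DAX-1 with DMSO; higher inhibition means more luminescence from relief of DAX-1 repression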
hcDAF-12 act – activates DAF-12 receptor from parasite H. contortus; HEK293 hcDAF-12 lit1-tk-luc reporter, luminescence; 0% DMSO, 100% Δ7-dafachronic acid; activation, % at 6.8 µM; 370,000 compounds, 1.4% hits; AID 652067;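 active means activation above the mean of all tested compounds plus 3 SD, cut at about 5.5% in these data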;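 further: 100% = response to 3 µM Δ7-dafachronic acid high control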
hgDAF-12 ag – agonists of H. glycines DAF-12 nuclear receptor. HEK293 GAL4-hgDAF12 UAS-luciferase reporter, agonist luminescence; normalized to butyrate control. activation, % at 6.8 µM. 370,000 compounds, 1.8% hits. AID 687014;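 active means activation above a cutoff set at the mean of all screened compounds plus 3 SD, cut at about 10% in these data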;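 further: 0% = DMSO wells and 100% = sodium butyrate wells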
DAX1 inh-2 – inhibitors of human orphan nuclear receptor DAX1 (NR0B1). P51843. HEK293 Gal4-DAX1 luciferase reporter, luminescence. inhibition, % at 6.75 µM. 340,000 compounds, 0.99% hits. AID 504766;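 active means inhibition above the mean over all tested compounds plus 3 SD, cut at about 4.2% in these data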;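 further: 0% = DAX1-transfected cells with DMSO and 100% = empty-vector control cells with DMSO; inhibition shows as a rise in luminescence from relieved DAX1 repression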
Target sequence (P51843 207-470 limits assumed): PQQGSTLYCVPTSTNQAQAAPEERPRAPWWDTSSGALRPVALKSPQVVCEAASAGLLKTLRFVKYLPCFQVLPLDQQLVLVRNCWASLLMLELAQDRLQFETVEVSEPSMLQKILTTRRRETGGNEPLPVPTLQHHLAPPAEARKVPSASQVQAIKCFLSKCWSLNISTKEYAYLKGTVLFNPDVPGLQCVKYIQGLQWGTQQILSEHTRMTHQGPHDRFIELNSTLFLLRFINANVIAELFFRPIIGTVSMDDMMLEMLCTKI
ssDAF-12 act – activates DAF-12 receptor from parasite S. stercoralis; activation, % at 6.8 µM; HEK293 ssDAF-12/GRIP1 lit1-tk-luc reporter, luminescence; % of 3 µM dafachronic acid response; 370,000 compounds, 1% hits;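 active means activation above the mean over all tested compounds plus 3 SD, cut at about 0.9% in these data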;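 further: 0% = DMSO-only wells and 100% = 3 µM delta7-dafachronic acid wells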
Numbers without * were called inactive; nt = not tested or not shown.

SMILES	DAX1 inh-1	hcDAF-12 act	hgDAF-12 ag	DAX1 inh-2	ssDAF-12 act
Cc1cc(C(=O)OCC(=O)NC(C)c2ccccc2)c(C)o1 (stereo unspecified)	-1	-2	-2	0	-1
COc1ccc2nc(NC(=O)CSc3nnc(C)n3N)sc2c1	3.8*	4	10	1	0
O=C(COC(=O)/C=C/c1ccccc1)Nc1cccnc1Cl	-3	0	2	0	-1
COc1ccc(-c2nnc(SCC(=O)Nc3c(Cl)cc(Cl)cc3C(=O)O)o2)cc1	0	-1	4	0	-1
CC(=O)Oc1cc(C)c(Cl)c2c(OC(C)=O)cc(C(C)=O)c(O)c12	-2	-2	-3	nt	-1
CC[C@H](C)[C@@H](C(=O)NCCCCCCCCCCC(=O)N1CCN(C(=O)OC(C)(C)C)CC1)n1cc(CCCCCNC(=O)OC(C)(C)C)nn1	-1	-1	0	0	-1
S=c1[nH]ccn1-c1c(Cl)cccc1Cl	0	6.5*	10	0	0
Cc1ccccc1-c1nnc(SCc2ccccc2F)o1	3.9*	6.4*	13*	4.3*	0
Cc1cc(=O)[nH]c(SCC(=O)Nc2ccc(Cl)cn2)n1	1	-1	2	0	-2
Cc1cc(-c2nnc(CCC(=O)N3CCN(Cc4cccc(F)c4)CC3)o2)c(C)o1	0	0	-1	6.3*	0
Cc1ccccc1N1CC(=O)N(c2ccccc2C)CC1=O	0	-2	-2	2	-1
O=C(N/N=C\c1ccc(Oc2ccccc2)cc1)c1csnn1	2	1	11*	5.4*	0
C#CCC(NC(=O)c1ccc(C(F)(F)F)cc1)C(=O)NCCC (stereo unspecified)	1	1	2	2	-1
O=C(Nc1cccc(-c2nc3ncccc3o2)c1)c1cc2ccccc2o1	-1	-2	-1	-2	-1
Cc1ccc(OCC(O)CN2C(=O)NC(C)(C)C2=O)c(C)c1 (stereo unspecified)	0	-2	-5	0	-1
CCOc1ccc(N(CC(=O)Nc2ccc(C)cc2)S(=O)(=O)c2c(C)noc2C)cc1	0	0	1	3	-2
Cc1cc(C)cc(-c2nc(-c3ccncc3)no2)c1	1	3	3	1	-1
CCc1ccc(-c2nc(CCl)cs2)cc1	3	6	12*	1	0
Cc1ccc(OCC(=O)Nc2ccc(C)c(F)c2)c([N+](=O)[O-])n1	3.7*	1	7	2	0
COC(=O)C1=C(C)N(Cc2ccccc2C(F)(F)F)C(=NCc2ccc(C(F)(F)F)cc2)NC1CCc1ccccc1 (stereo unspecified)	0	0	4	nt	-1
Fc1cccc(/C=N/Nc2ccccn2)c1	2	2	2	2	0
CCCCn1c(N)c(N(CC(C)C)C(=O)c2ccc(S(=O)(=O)N(CC)c3ccccc3)cc2)c(=O)[nH]c1=O	0	1	-2	1	1.4*
O=C(NC(=S)Nc1ccccc1Cl)c1cncc(C#Cc2ccccc2)c1	0	-1	-1	4.4*	-1
Cc1cccc(NC(=O)C(C)SCc2nc3sc4c(c3c(=O)[nH]2)CCCC4)n1 (stereo unspecified)	-2	2	2	-1	1.3*
COc1ccc2c(c1)c(=O)oc1cc(O)ccc12	0	-2	0	4.7*	-1
SMILES	DAX1 inh-1	hcDAF-12 act	hgDAF-12 ag	DAX1 inh-2	ssDAF-12 act
CC1=C2N=C(N)N(Cc3ccccc3)C(Cc3ccccc3)C2n2c(=O)n(-c3ccccc3)c(=O)n2C1 (stereo unspecified)	0	1	2	nt	-1
Cc1cccnc1NC(=S)Nc1ncccc1C	2	3	11*	4.8*	0
Cc1cccc(NC(=O)CSc2nc3ccccc3o2)c1	1	3	13*	2	0
Cc1cccc(/C=N\NC(=O)c2csnn2)c1	2	5	9	1	0
COC(=O)Cc1nnn2c1[C@H](C)[C@@H](OC)c1ccccc1-2	0	0	3	nt	-1
CC(=O)c1cccc(NC(=S)NC(=O)c2ccccc2Cl)c1	0	1	4	0	-1

Compound activity deposited in PubChem BioAssay by The Scripps Research Institute Molecular Screening Center.
